92 compounds from ChEMBL document CHEMBL3988442, “University of Dundee, Small-Polar-MMV Screening Library” (2021) can be followed below.

Structures are written as SMILES. The whole screen tested about 38,000 compounds, of which about 1,200 (3.2%) showed an effect of 50% or more. The median lay at about -58%. The list comes from a sample in which strong results are over-represented; it also holds similar structures and randomly drawn compounds.

The test has as its system Plasmodium falciparum. As to the kind of experiment: Calibr Malaria Delayed Death Assay SOP. It counts as functional, organism-based. Also noted: scale not given: in the data most compounds retested in dose-response had high values. The following applies: concentration 4.99e-06 (unit not given; other assays of the set use mol/L).
`COc1ccc(C(=O)NCCN2CCC(c3cccs3)CC2)cc1OC`: the “Percent Effect” value is 29.34%.
Then `Cc1nc(CN2CCC3(CC2)C(=O)N(C)CCN3C)cs1.O=C(O)C(F)(F)F.O=C(O)C(F)(F)F.O=C(O)C(F)(F)F`, with -106.3%; and `COc1cccc(CNc2nc(N3CCOCC3)ns2)c1OC`, with -58.35%.
As to `Cc1occc1C(=O)N1C[C@@H]2OCCN(CCN3CCCC3)[C@@H]2C1.O=C(O)C(F)(F)F.O=C(O)C(F)(F)F`, the “Percent Effect” value was -96.04%.
The value for `CCN(CC1CCCN(CCc2cccc(OC)c2)C1)C(=O)CN(C)C` (configuration not stated) was 83.05%; that for `C=Cc1cccc(CN2C[C@@H](CN(C)CC)[C@@H](CO)C2)c1` was 87.24%.
Then `Cc1c[nH]c(CN2CCC3(CCCN(Cc4ccc(F)c(F)c4)C3)C2)n1` (configuration not stated), with 79.41%; and `CN(C)c1ccc(CNC2=NCCCN2)cc1.I`, with -57.09%; and `CCNC(=O)[C@@H]1C[C@@H](NC(=O)c2cnc[nH]c2=O)CN1Cc1ccsc1`, with -128.1%.
Then `CCC(c1ccc(F)cc1F)N1CCN(CCO)CC1` (configuration not stated), with 33.11%; and `CN1CCN(C[C@H]2CC[C@@H](Cc3ccc(CN4CCCC4)cc3)O2)CC1`, with 35.77%.
In the case of `COc1ccc(-c2nc(CN3CCc4cnc(C)nc4C3)no2)cc1`, the “Percent Effect” value is -21.98%.
The value for `CC(C)c1cc(NC(=O)c2ccc([S+]([O-])C(C)C)cc2)[nH]n1` (configuration not stated) was -180.3%; that for `COc1ccc(CCC(=O)N2CCCC(n3cncn3)C2)cc1` (configuration not stated) was -80.83%.
The value for `Cc1ncc(C(=O)N2CCCC(n3cccn3)C2)s1` (configuration not stated) was -29.56%.
Regarding `O=C(NCC1CCOCC1)c1cc(-c2ccc3c(c2)CCO3)n[nH]1`, the “Percent Effect” value is given as -4.569%.
The value for `CC(C)Nc1nc(N2CCCC2)nc2c1CN(C)CC2` was 48.45%; that for `COc1cccc(-c2n[nH]cc2CNCC2CCS(=O)(=O)C2)c1` (configuration not stated) was -56.98%.
The value for `Cc1cccc(SC2CCN(C(=O)CCNS(C)(=O)=O)CC2)c1` was -80.26%; that for `CC(=O)c1c(O)n(C)c2ccc(F)cc12` was -135.9%.
The value for `N#Cc1nc(COc2ccc3c(c2)OCO3)oc1NC1CC1` was -68.74%; that for `CCOCCNCC1CCN(CCO)CC1` was -86.72%; that for `O=C(O)CCc1nc2nccc(-c3ccc(F)cc3)n2n1` was -150.8%.
For `c1ccn2c(C3CCCN(c4ncnc5c4CCNC5)C3)nnc2c1` (configuration not stated), the “Percent Effect” value is 74.94%.
Then `CC(C)C1CCCN1C(=O)c1ccc(-n2ncc(C#N)c2N)cc1` (configuration not stated), with 71.17%; and `O=C(c1cnc2ccc(Cl)cc2c1NCc1ccco1)N1CCCCC1`, with -150.7%; and `O=C1NCCCC12CCN(Cc1ccc(SC3CCCCC3)o1)C2` (configuration not stated), with 54.2%.
Then `CN(C)C(=O)CN1CCc2ncnc(C3CC3)c2CC1`, with -29.69%; and `Cc1cccc(CN2CC[C@@H]3[C@@H](CO[C@H]3CNc3ncccn3)C2)n1.O=C(O)C(F)(F)F.O=C(O)C(F)(F)F.O=C(O)C(F)(F)F`, with -54.04%; and `O=C(CCCc1ccc(Cl)cc1)N1CCC(c2nnc[nH]2)CC1`, with -167.6%.
The value for `Cc1ccccc1CN1CCC(CNC(=O)Cn2cncn2)CC1` was 1.836%; that for `COC[C@@]12CCO[C@@H]1CCN(C(=O)CCc1ccccc1Cl)C2` was -39.1%; that for `Cc1ncc(CN2CCC(c3ccnn3C)CC2)n1-c1ccccc1` was 30.79%.
On to `COCCN(Cc1nc2c(cnn2C)c(=O)[nH]1)C(C)c1ccccc1` (configuration not stated), for which the “Percent Effect” value is -89.75%.
Then `O=C(O)C(F)(F)F.O=C(O)C(F)(F)F.c1cncc(-c2ccc3c(c2)CCC32CCN(Cc3ccco3)CC2)c1`, with 73.11%; and `Cc1noc(C)c1CN1CC[C@H](OCC2CC2)[C@@H](Cc2ccccc2)C1`, with 60.12%; and `CC(O)CN1CCN(Cc2cccc(C#N)c2)CC1` (configuration not stated), with 12.6%.
Then `CC(=O)N1CCCn2nc(CNS(=O)(=O)N(C)C(C)C)cc2C1`, with -134.1%; and `CCN(CC)CCn1cnc(-c2ccccc2)c1-c1cnn(CC)c1`, with 18.58%; and `COc1ccc(O[C@H]2COCCN(Cc3c[nH]c4ccccc34)C2)cc1`, with -21.41%.
For the compound `Cc1ccc2c(c1)C(NC(C)C)CC21CCNCC1.Cl` (configuration not stated), the “Percent Effect” value was -48.62%.
The value for `OCC1CCCN(Cc2c(C3CCCC3)[nH]c3ncccc23)C1` (configuration not stated) was 11.34%; that for `Cc1nc(CN2CCCC2Cn2cccn2)nc2ccccc12` (configuration not stated) was 55.28%.
Then `COc1ccc(CN2C[C@@H](CN(C)CCO)[C@@H](CO)C2)cc1Cl`, with -13.19%; and `O=S(=O)(CCN1CCCC1Cn1cccn1)c1ccccc1` (configuration not stated), with -24.99%; and `Cc1noc(C)c1CN1C(=O)[C@H]2CC[C@@H]1CN(Cc1cccc(O)c1)C2`, with -156.5%.
In the case of `O=C1CC2(CCN(CC3CC3)CC2)CN1Cc1cc(F)cc(F)c1`, the “Percent Effect” value was 9.433%.
Take `Cc1ccc(CNC(c2ccc(F)cc2)c2nccn2C)o1` (configuration not stated): the “Percent Effect” value is given as -33.59%.
For `COC(=O)[C@H](C)NC(=O)c1cnc(Cc2ccc(F)cc2)s1`, the “Percent Effect” value was -108.7%.
The value for `Cc1c(C)n(Cc2ccccn2)c2nc3c(c(N)c12)CCCCC3` was 22.61%; that for `CC(NC1CCCC1)c1ccccc1-n1cccn1` (configuration not stated) was 80.66%.
The value for `CC(C#N)CSc1ccccc1NCC(=O)Nc1ccccc1` (configuration not stated) was -74.13%; that for `COCCNC(=O)[C@@H]1CN(Cc2sccc2C)C[C@H]2OCC[C@H]21.O=C(O)C(F)(F)F` was -28.67%; that for `NCC(=O)N1CCCCC1c1ccc(F)cc1` (configuration not stated) was 85.19%.
The value for `O=C(O)c1cc(/C=C/c2ccccc2)ncn1` was -169%; that for `CCc1c(C)sc2nc3n(CCN(C)C)nc(SC)n3c(=O)c12` was 13.06%; that for `CCn1ccc(-c2nnc(SCC(=O)NCC(C)C)n2CC)n1` was -143.1%.
For `Cc1ncc2c(n1)CN(Cc1nc3ccccc3o1)CC2`, the “Percent Effect” value was -59.98%.
Regarding `Cc1cccc2c1OCCC2NCc1c(C)nn(C)c1N(C)C` (configuration not stated), the “Percent Effect” value is recorded as -2.294%.
Then `O=C(O)C(F)(F)F.O=C(O)C(F)(F)F.c1cncc(N2CCCC3(CCN(CCN4CCCC4)CC3)C2)c1`, with 91.95%.
For the compound `CC(=O)c1cnc(N(C)Cc2cc(C)cc(C)n2)nc1C`, the “Percent Effect” value is 10.35%.
The value for `Cc1nc(C)n(C2CCCN(C(=O)CCc3ccccn3)C2)n1` (configuration not stated) was -132.7%; that for `Cc1cnn(CCNCc2c(C)nn(Cc3ccccc3)c2C)c1` was 31.58%.
The value for `CN(C)CCOCC1CN(C(=O)c2ccsc2)Cc2ccnn2C1.O=C(O)C(F)(F)F.O=C(O)C(F)(F)F` (configuration not stated) was -18.09%.
Take `Cc1ccc(CN2C[C@@H](c3ccccc3)[C@@]3(CCNC3=O)C2)o1`: the “Percent Effect” value is reported as -6.391%.
The value for `COCC1c2c(cnn2CC2CC2)CCN1Cc1cc(C)on1.O=C(O)C(F)(F)F.O=C(O)C(F)(F)F` (configuration not stated) was -52.73%.
The value for `Cc1ccc2c(c1)C(NC1CC1)CC21CCNCC1.Cl` (configuration not stated) was 82.38%; that for `CC(C)NC(=O)c1nnn(-c2ccccc2)c1C1CC1` was -103.7%; that for `CC(=O)N(Cc1noc(C2CC2)n1)C1CCN(Cc2ccccn2)C1` (configuration not stated) was -1.635%.
Then `O=C1CC(c2ccccc2F)c2c(n(C3CCCC3)[nH]c2=O)N1` (configuration not stated), with -93.23%.
For the compound `O=C(N1CCCC(n2cncn2)C1)C1(c2ccc(Cl)cc2)CCC1` (configuration not stated), the “Percent Effect” value is given as -26.48%.
The value for `CCN(Cc1cccc2c1OCO2)C(=O)NC1CC1` was -37.14%; that for `CS(=O)(=O)c1ccccc1-n1cc(NC(=O)CC2C=CCC2)cn1` (configuration not stated) was -87.45%.
Then `CN(CC1CC1)C(=O)CN(Cc1cccc(O)c1)C1CCC(O)CC1` (configuration not stated), with -102.5%.
Then `O=C(CO)N1CCC(F)(F)C2(CCN(c3ccccc3)C2)C1.O=C(O)C(F)(F)F` (configuration not stated), with -34.49%.
For `FC(F)(F)c1ccnc(N2C[C@H]3CCN(c4cccnc4)C[C@H]3C2)n1.O=C(O)C(F)(F)F`, the “Percent Effect” value is on record as -4.152%.
`COCC(=O)NC1CC2(CCN(CCN(C)C)CC2)c2ccccc21` (configuration not stated): the “Percent Effect” value was -44.07%.
In the case of `CCN1CC(CN2CCOCC2)Oc2ncccc2C1=O` (configuration not stated), the “Percent Effect” value is listed as -121.7%.
Consider `CCC1(CNC(=O)NC(c2nnc3n2CCC3)C(C)C)CCC1` (configuration not stated), for which the “Percent Effect” value is -142%.
As to `Cc1cc(CNC(=O)NCC(O)c2cccc(C(F)(F)F)c2)no1` (configuration not stated), the “Percent Effect” value came out at -35.43%.
`CCn1nccc1CNc1[nH]cnc2nncc1-2`: the “Percent Effect” value was -100.3%.
Then `N#Cc1ccc(CNC(=O)NC2CCN(CC(F)(F)F)C2)cc1` (configuration not stated), with -80.57%; and `Cc1cc(C[S+]([O-])CC(=O)NCc2ccccc2)no1` (configuration not stated), with -44.89%.
In the case of `Cc1cc(CNc2cncc(C(=O)N(C)C)n2)c2[nH]c(C)c(C)c2c1`, the “Percent Effect” value was -64.7%.
Then `COC[C@@H]1CCC[C@@]12CN(C(=O)C1CCOCC1)CCO2`, with -66.15%; and `O=C1CCNc2ccccc2CN1Cc1ccco1`, with -58.24%; and `O=C(O)C(F)(F)F.O=C(O)c1cc(NS(=O)(=O)c2ccc(Cl)s2)ccc1N1CCOCC1`, with -83.84%.
The value for `COc1cccc(-c2cc(CN)ccc2F)c1F` was -75.66%.
Then `CN(C)C(=O)CN1CCCC1c1cccc(Cc2ccccc2F)n1` (configuration not stated), with 67.28%; and `c1ccc(COC2CCN(Cc3cc4n(n3)CCCNC4)CC2)nc1`, with -20.17%; and `CN1CCN(Cc2c(-c3ccco3)[nH]c3ncccc23)CC1`, with -17.66%.
For `COc1ccc(-c2nnc(CNCCn3cc(C)cn3)o2)cc1`, the “Percent Effect” value was -61.63%.
